Measurements reported in PubChem BioAssay AID1159580 (chemical genetic matrix, 2015).
Where “and” joins values, the source holds several entries; their conditions need not be identical. Equal entries are not always repeated. Screen size: about 5,500 compounds; about 2,000 (36%) were called active. Not shown: some 18% with an inconclusive outcome. Cut-off read from the data, not from the text of the source: active = normalized growth mostly below about 0.91 (no sharp cut-off); inconclusive = no clear call, values can overlap the other calls; inactive = mostly above about 0.92. This is one part of the list.

Experiment: chemical genetic growth profiling, strain panel (AID 1159580);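 note: tested at 20 µM; growth read once vehicle control cultures reached saturation at 30 °C; 1 = growth at the plate median or of vehicle wells; lower values mean less growth of the strain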
Conditions: S. cerevisiae deletion strains, growth OD

Measured: normalized growth

COc1ccc2cc(CCC(C)=O)ccc2c1
inactive: locus YAL013W, strain DEP1, stronger effect = lower value 0.952 | locus YAL021C, strain ccr4, stronger effect = lower value 0.986 | locus YAL026C, strain drs2, stronger effect = lower value 0.996 | locus YAL030W, strain snc1, stronger effect = lower value 0.992 | locus YBL061C, strain skt5, stronger effect = lower value 0.981 | locus YBR009C, strain hhf1, stronger effect = lower value 0.989 | locus YBR021W, strain FUR4, stronger effect = lower value 0.947 | locus YBR023C, strain chs3, stronger effect = lower value 0.977 | locus YBR171W, strain sec66, stronger effect = lower value 0.985 | locus YBR229C, strain ROT2, stronger effect = lower value 0.919 | locus YBR231C, strain swc5, stronger effect = lower value 0.996 | locus YBR279W, strain paf1, stronger effect = lower value 0.993 | locus YCL011C, strain gbp2, stronger effect = lower value 0.983 | locus YCL016C, strain dcc1, stronger effect = lower value 0.997 | locus YCL029C, strain bik1, stronger effect = lower value 0.939 | locus YCL061C, strain MRC1, stronger effect = lower value 1 | locus YCL069W, strain vba3, stronger effect = lower value 0.993 | locus YCR088W, strain abp1, stronger effect = lower value 0.989 | locus YDL005C, strain med2, stronger effect = lower value 1.02 | locus YDL035C, strain GPR1, stronger effect = lower value 0.93 | locus YDL040C, strain nat1, stronger effect = lower value 0.997 | locus YDL074C, strain BRE1, stronger effect = lower value 0.935 | locus YDL101C, strain DUN1, stronger effect = lower value 0.955 | locus YDL134C, strain PPH21, stronger effect = lower value 0.967 | locus YDL185W, strain tfp1, stronger effect = lower value 0.945 | locus YDR001C, strain nth1, stronger effect = lower value 0.994 | locus YDR069C, strain doa4, stronger effect = lower value 1.01 | locus YDR101C, strain arx1, stronger effect = lower value 0.931 | locus YDR137W, strain rgp1, stronger effect = lower value 1.1 | locus YDR150W, strain NUM1, stronger effect = lower value 0.939 | locus YDR159W, strain sac3, stronger effect = lower value 1.03 | locus YDR162C, strain NBP2, stronger effect = lower value 0.943 | locus YDR195W, strain ref2 1.08 | locus YDR297W, strain sur2, stronger effect = lower value 0.99 | locus YDR318W, strain mcm21, stronger effect = lower value 0.93 | locus YDR334W, strain swr1, stronger effect = lower value 1.01 | locus YDR335W, strain msn5, stronger effect = lower value 0.999 | locus YDR388W, stronger effect = lower value 0.942 | locus YDR392W, strain spt3, stronger effect = lower value 0.967 | locus YEL003W, strain gim4, stronger effect = lower value 0.991 | locus YEL037C, strain rad23, stronger effect = lower value 0.991 | locus YEL061C, strain CIN8 (second series), stronger effect = lower value 1 | locus YEL061C, strain CIN8, stronger effect = lower value 0.946 | locus YER015W, strain faa2, stronger effect = lower value 1 | locus YER016W, strain bim1, stronger effect = lower value 0.99 | locus YER110C, stronger effect = lower value 0.901 | locus YER111C, strain swi4, stronger effect = lower value 1 | locus YER155C, strain BEM2, stronger effect = lower value 0.965 | locus YER167W, strain BCK2, stronger effect = lower value 0.92 | locus YFR010W, strain ubp6, stronger effect = lower value 1.01 | locus YGL086W, strain mad1, stronger effect = lower value 0.942 | locus YGL167C, strain pmr1, stronger effect = lower value 0.99 | locus YGL173C, strain kem1, stronger effect = lower value 0.987 | locus YGL227W, strain vid30, stronger effect = lower value 0.999 | locus YGL240W, strain doc1, stronger effect = lower value 0.929 | locus YGL248W, strain PDE1, stronger effect = lower value 0.959 | locus YGL253W, strain hxk2, stronger effect = lower value 0.992 | locus YGR078C, strain PAC10, stronger effect = lower value 0.938 | locus YGR229C, strain SMI1, stronger effect = lower value 0.919 | locus YHR013C, strain ard1, stronger effect = lower value 1.02 | locus YHR027C, strain rpn1, stronger effect = lower value 0.991 | locus YHR030C, strain SLT2, stronger effect = lower value 0.958 and 0.924 | locus YHR079C, strain IRE1 (second series), stronger effect = lower value 0.939 | locus YHR079C, strain IRE1, stronger effect = lower value 0.956 | locus YHR094C, strain hxt1, stronger effect = lower value 0.96 | locus YHR129C, strain ARP1, stronger effect = lower value 0.971 | locus YHR142W, strain chs7, stronger effect = lower value 0.976 | locus YHR200W, strain rpn10, stronger effect = lower value 0.933 | locus YIL066C, strain RNR3, stronger effect = lower value 0.929 | locus YIL073C, strain SPO22, stronger effect = lower value 0.92 | locus YIL125W, strain kgd1, stronger effect = lower value 0.942 | locus YIR030C, strain dcg1, stronger effect = lower value 0.929 | locus YJL092W, strain hpr5, stronger effect = lower value 0.992 | locus YJL095W, strain BCK1 (second series), stronger effect = lower value 0.99 | locus YJL095W, strain BCK1, stronger effect = lower value 0.922 and 0.939 | locus YJL115W, strain asf1, stronger effect = lower value 1.01 | locus YJL129C, strain trk1, stronger effect = lower value 0.97 | locus YJL134W, strain LCB3, stronger effect = lower value 0.958 | locus YJL154C, strain vps35, stronger effect = lower value 0.992 | locus YJL164C, strain tpk1, stronger effect = lower value 0.992 | locus YJL166W, strain qcr8, stronger effect = lower value 0.989 | locus YJL168C, strain set2, stronger effect = lower value 0.957 | locus YJL187C, strain SWE1 (second series), stronger effect = lower value 0.959 | locus YJL187C, strain SWE1, stronger effect = lower value 0.992 | locus YJR043C, strain POL32, stronger effect = lower value 0.917 | locus YJR066W, strain TOR1, stronger effect = lower value 0.926
active: locus YDL192W, strain arf1, stronger effect = lower value 0.91 | locus YDR502C, strain sam2, stronger effect = lower value 0.908 | locus YER155C, strain BEM2 (second series), stronger effect = lower value 0.843 | locus YGL078C, strain dbp3, stronger effect = lower value 0.921 | locus YGR135W, strain pre9, stronger effect = lower value 0.881 | locus YGR252W, strain gcn5, stronger effect = lower value 0.763
